Source: PubChem BioAssay (NCATS)
Records with an inconclusive call do not appear. Active and inactive are the calls of the source. Unless noted, calls come from the whole dose curve; as a rule, active = well fitted curve in the direction sought with a large enough effect; inconclusive = small, poorly fitted or top-dose-only effect, or another doubt; inactive = no such curve, though single readings can be large; an effect the other way counts as inactive or inconclusive.

Tests used:
[1] = Cell Viability - BJ (AID 421; calls by dose curve;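 note: potency is the fitted concentration of half-maximal effect; cells exposed to compound for 40 hours at 37 °C before readout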); details: BJ fibroblast viability, qHTS
Method in brief: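 Cytotoxicity as drop in intracellular ATP (CellTiter-Glo, 20 min RT) after 40 hr compound exposure of BJ fibroblasts at 37 °C. Titrations scaled between DMSO and 100 uM tamoxifen, Hill-fitted for AC50.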

[2] = Cell Viability - Hek293 (AID 427;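 active = compounds whose dose-response curve shows a full or clear partial loss of cell viability, called from curve shape rather than a numeric limit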;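 note: potency is the fitted concentration of half-maximal effect; cells exposed to compound for 40 hours at 37 °C before reading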); details: qHTS
Method in brief: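 Luminescent ATP content (CellTiter-Glo, 20 min at room temperature) was measured after a 40 hr, 37 °C compound exposure of HEK293 cells. AC50 values came from Hill-equation fits of qHTS concentration-response data normalized to DMSO and 100 uM tamoxifen.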

[3] = Cell Viability - HepG2 (AID 433; calls by dose curve;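 note: potency is the fitted concentration of half-maximal effect; potency for ATP loss meaning cytotoxicity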); details: qHTS
Method in brief: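 Read-out is luciferase-based quantitation of cellular ATP as a measure of viable HepG2 cells after 40 h treatment at 37 °C. Signal decrease is scaled between DMSO-only and 100 uM tamoxifen controls, with AC50 fitted by the Hill equation.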

[4] = Cell Viability - MRC5 (AID 434; calls by dose curve;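 note: potency is the fitted concentration of half-maximal effect; cells exposed to compound for 40 hours at 37 °C; potency reflects cytotoxicity seen as loss of intracellular ATP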); details: MRC5 lung fibroblast viability, qHTS
Method in brief: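 AC50 values come from Hill-equation fits of intracellular ATP loss, measured by CellTiter-Glo luminescence. Normal lung fibroblasts (MRC5) had 40 hr compound treatment at 37 C, normalized between DMSO and 100 uM tamoxifen.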

[5] = Cell Viability - SK-N-SH (AID 435; calls by dose curve;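 note: potency is the fitted concentration of half-maximal effect; compound exposure lasted 40 h at 37 °C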); details: SK-N-SH neuroblastoma cell viability qHTS
Method in brief: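 Luminescent ATP signal served as the viability read-out after 40 hours of compound treatment of human neuroblastoma SK-N-SH cells. Concentration-response data, scaled between DMSO and 100 uM tamoxifen, gave AC50 values by standard Hill modeling.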

[6] = target: Mitogen-activated protein kinase 10 (Mus musculus) (UniProt Q61831); test: JNK3 AlphaScreen Assay (AID 530; active = well fitted curve in either direction with a large enough effect, not every such curve was filed as active;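 note: kinase came from lysate of stimulated human HepG2 cells; signal reports phosphorylation of biotinylated GST-cJun 1-79 at Ser73 with 10 µM ATP; % is set by controls: 0 for no effect and ±100 for the full control effect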); details: JNK3 lysate, c-Jun phosphorylation; series mostly up to 57.1 µM
Method in brief: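 Kinase buffer: 20 mM Tris-HCl pH 7.6, 10 mM MgCl2, 1 mM DTT, 0.1 mM Na3VO4, 0.01% Tween-20; ATP 10 uM. Substrate biotin-GST-cJun(1-79), enzyme from activated HepG2 lysates. Detection by Ser73 phospho-antibody AlphaScreen.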

[7] = Cell Viability - N2a (AID 540); details: N2a mouse neuroblastoma cell viability; at 92.2 µM (top of the series);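 note: cells exposed to compound for 40 h at 37 °C; plate controls were DMSO alone for no effect and tamoxifen control for full effect; nearly all actives have a fitted effect of over 45% in size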
Method in brief: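 In this qHTS cytotoxicity screen, ATP-dependent luciferase luminescence reports viable N2a cells after a 40 hr compound exposure in complete culture medium. Potencies are AC50 values from standard Hill equation fits.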

[8] = Cell Viability - NIH 3T3 (AID 541); details: NIH 3T3 cell viability, qHTS; activity change, negative = cytotoxicity: at 92.2 µM (top of the series);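 note: plate controls were DMSO alone for no effect and tamoxifen positive control for full effect; nearly all actives have a fitted effect of over 25% in size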
Method in brief: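 In this cytotoxicity screen, acute toxicity is scored as an ATP drop measured by CellTiter-Glo in NIH 3T3 fibroblasts following a 40 hr, 37 °C incubation with compound.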

[9] = Cell Viability - HUV-EC-C (AID 542); details: HUV-EC-C endothelial cell viability, qHTS; series mostly up to 92.2 µM; note: nearly all actives have a fitted effect of over 35% in size; note: potency is the fitted concentration of half-maximal effect; for activity change, negative = cytotoxicity: % is set by controls: 0 for no effect and ±100 for the full control effect
Method in brief: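 Concentration-dependent ATP loss in HUV-EC-C cells is the measure. Exposure lasts 40 hr at 37 °C; luminescence follows CellTiter-Glo addition, and Hill fits give AC50.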

[10] = Cell Viability - H-4-II-E (AID 543); details: H-4-II-E rat hepatoma viability; series mostly up to 92.2 µM; note: nearly all actives have a fitted effect of over 35% in size; note: potency is the fitted concentration of half-maximal effect
Method in brief: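 AC50 from Hill-modelled qHTS concentration-response curves. H-4-II-E rat hepatoma cells in complete medium, 40 hr exposure at 37 °C, viability by CellTiter-Glo ATP luminescence.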

[11] = Cell Viability - SH-SY5Y (AID 544); details: SH-SY5Y neuroblastoma cell viability; series mostly up to 92.2 µM; note: nearly all actives have a fitted effect of over 55% in size; note: potency is the fitted concentration of half-maximal effect
Method in brief: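 Quantitative HTS in SH-SY5Y neuroblastoma cells, 40 hr treatment at 37 °C, ATP content by luciferase luminescence; AC50 from Hill fits.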

[12] = Cell Viability - Renal Proximal Tubule (AID 545); details: renal proximal tubule cells viability, primary cells of rat origin; at 91.7 µM (top of the series);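 note: 0% = DMSO only and -100% = 100 µM tamoxifen; nearly all actives have a fitted effect of over 40% in size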
Method in brief: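 Luminescent ATP signal (CellTiter-Glo) served as the viability read-out after 40 hr compound exposure of freshly isolated rat proximal tubule cells at 37 °C. Concentration-dependent ATP loss was fitted with the Hill equation to give AC50.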

[13] = target: Glucocorticoid receptor (Homo sapiens) (UniProt P04150); test: GR-GFP Redistribution (AID 450;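 active = compounds whose dose series gives a full or clear partial fitted curve of increased nuclear translocation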; note: potency is the fitted concentration of half-maximal effect); details: U2OS GR-GFP nuclear translocation, laser cytometry, 2 h
Sequence of Glucocorticoid receptor (Homo sapiens) (P04150 whole entry, looked up, the tested form may be a part): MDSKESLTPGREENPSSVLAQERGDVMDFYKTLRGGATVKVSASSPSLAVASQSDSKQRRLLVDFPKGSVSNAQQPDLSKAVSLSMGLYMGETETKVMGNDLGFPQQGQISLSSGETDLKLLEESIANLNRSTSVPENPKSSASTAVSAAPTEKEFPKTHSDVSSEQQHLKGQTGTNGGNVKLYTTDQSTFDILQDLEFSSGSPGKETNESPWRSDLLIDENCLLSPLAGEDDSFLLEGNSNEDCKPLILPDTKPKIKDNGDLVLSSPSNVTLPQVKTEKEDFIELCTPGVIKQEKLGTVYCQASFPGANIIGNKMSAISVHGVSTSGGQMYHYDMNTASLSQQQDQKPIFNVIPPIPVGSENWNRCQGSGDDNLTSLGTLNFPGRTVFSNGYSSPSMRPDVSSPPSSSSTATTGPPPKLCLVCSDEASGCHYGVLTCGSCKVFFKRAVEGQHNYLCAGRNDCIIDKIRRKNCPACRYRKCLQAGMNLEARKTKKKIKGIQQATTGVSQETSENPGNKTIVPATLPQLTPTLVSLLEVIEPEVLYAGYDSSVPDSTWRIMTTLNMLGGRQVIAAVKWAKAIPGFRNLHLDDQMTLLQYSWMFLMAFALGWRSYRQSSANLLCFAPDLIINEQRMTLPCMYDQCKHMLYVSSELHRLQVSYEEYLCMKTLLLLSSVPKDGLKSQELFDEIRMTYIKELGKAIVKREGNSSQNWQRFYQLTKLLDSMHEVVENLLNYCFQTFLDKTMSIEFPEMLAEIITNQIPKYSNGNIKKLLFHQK

[14] = target: Glucocorticoid receptor (Homo sapiens) (UniProt P04150); test: GR-EFC Redistribution (AID 451; calls by dose curve; note: potency is the fitted concentration of half-maximal effect); details: CHO-K1 GR-EFC translocation, beta-gal luminescence, 2 h
Method in brief: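 Translocation of GR-ED fusion to nuclear EA restores b-gal, read by luminescence after 1 h room-temperature detection. Engineered CHO-K1 biosensor cells, 1,000/well, exposed 2 h at 37 C to titrations up to 46 uM final.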

c1ccc2ccccc2c1
inactive: Potency [1] > 92 µM | Potency [2] > 92 µM | Potency [3] > 92 µM | Potency [4] > 92 µM | Potency [5] > 92 µM | outcome [6] | activity change, negative = cytotoxicity [7] 6.48% | activity change, negative = cytotoxicity [8] 0.772% | Potency [9] | Potency [10] | Potency [11] | activity change, negative = cytotoxicity [12] 1.8%

C=C1C(CCl)(CCl)C2(Cl)C(Cl)C(Cl)C1(Cl)C2(Cl)Cl (stereo not drawn)
active: Potency [2] 48.2 µM | Potency [5] 50 µM | activity change, negative = cytotoxicity [7] -112% | activity change, negative = cytotoxicity [8] -80.2% | Potency [10] 50.1 µM | Potency [11] 31.6 µM | activity change, negative = cytotoxicity [12] -88.3%
inactive: Potency [3] > 92 µM | Potency [4] > 92 µM

CC/C=C\C/C=C\C/C=C\CCCCCCCC(=O)O
active: activity change, negative = cytotoxicity [8] -137%
inactive: Potency [1] > 92 µM | Potency [2] > 92 µM | Potency [3] > 92 µM | Potency [4] > 92 µM | Potency [5] > 92 µM | outcome [6] | activity change, negative = cytotoxicity [7] -20.9% | Potency [9] | Potency [10] | activity change, negative = cytotoxicity [12] -15.2%

CC(C)O
inactive: Potency [1] > 92 µM | Potency [2] > 92 µM | Potency [3] > 92 µM | Potency [4] > 92 µM | Potency [5] > 92 µM | outcome [6] | activity change, negative = cytotoxicity [7] -11.4% | Potency [9] | Potency [10] | Potency [11] | activity change, negative = cytotoxicity [12] 5.6%

C[C@H]1O[C@@H](O[C@H]2[C@@H](O)C[C@H](O[C@H]3[C@@H](O)C[C@H](O[C@H]4CC[C@@]5(C)[C@H](CC[C@@H]6[C@@H]5C[C@@H](O)[C@]5(C)[C@@H](C7=CC(=O)OC7)CC[C@]65O)C4)O[C@@H]3C)O[C@@H]2C)C[C@H](O)[C@@H]1O
active: Potency [1] 0.00125 µM | Potency [2] 0.0128 µM | Potency [3] 0.0159 µM | Potency [5] 0.0073 µM | activity change, negative = cytotoxicity [8] -91% | Potency [9] 20 nM | Potency [11] 0.0126 µM
inactive: Potency [4] > 92 µM | outcome [6] | Potency [10] | activity change, negative = cytotoxicity [12] -10.1%

C[C@@](Cc1ccc(O)c(O)c1)(NN)C(=O)O
inactive: Potency [13] > 46 µM | Potency [14] > 46 µM

C/C=C/C=C/C(=O)O
inactive: Potency [1] > 92 µM | Potency [2] > 92 µM | Potency [3] > 92 µM | Potency [4] > 92 µM | Potency [5] > 92 µM | outcome [6] | activity change, negative = cytotoxicity [7] -0.963% | activity change, negative = cytotoxicity [8] 8.21% | Potency [9] | Potency [10] | Potency [11] | activity change, negative = cytotoxicity [12] -2.27%

CO
inactive: Potency [1] > 92 µM | Potency [2] > 92 µM | Potency [3] > 92 µM | Potency [4] > 92 µM | Potency [5] > 92 µM | outcome [6] | activity change, negative = cytotoxicity [7] 8.2% | activity change, negative = cytotoxicity [8] -1.78% | Potency [9] | Potency [10] | Potency [11] | activity change, negative = cytotoxicity [12] 5.17%

Oc1cccc(O)c1O
inactive: Potency [3] > 92 µM | Potency [4] > 92 µM | outcome [6] | activity change, negative = cytotoxicity [7] -18.3% | Potency [9] | Potency [10] | activity change, negative = cytotoxicity [12] -27.7%

OC[C@H]1O[C@@H]2O[C@H]3[C@H](O)[C@@H](O)[C@@H](O[C@H]4[C@H](O)[C@@H](O)[C@@H](O[C@H]5[C@H](O)[C@@H](O)[C@@H](O[C@H]6[C@H](O)[C@@H](O)[C@@H](O[C@H]7[C@H](O)[C@@H](O)[C@@H](O[C@H]1[C@H](O)[C@H]2O)O[C@@H]7CO)O[C@@H]6CO)O[C@@H]5CO)O[C@@H]4CO)O[C@@H]3CO
inactive: Potency [1] > 92 µM | Potency [2] > 92 µM | Potency [3] > 92 µM | Potency [4] > 92 µM | Potency [5] > 92 µM | outcome [6] | activity change, negative = cytotoxicity [7] -3.62% | activity change, negative = cytotoxicity [8] -6.68% | Potency [9] | Potency [10] | Potency [11] | activity change, negative = cytotoxicity [12] -2.88%

Nc1nccs1
inactive: Potency [1] > 92 µM | Potency [2] > 92 µM | Potency [3] > 92 µM | Potency [4] > 92 µM | Potency [5] > 92 µM | outcome [6] | activity change, negative = cytotoxicity [7] 4.71% | activity change, negative = cytotoxicity [8] -0.295% | Potency [9] | Potency [10] | Potency [11] | activity change, negative = cytotoxicity [12] 6.3%

O.O.O.O.O.O.O.O=S(=O)([O-])[O-].[Co+2]
inactive: Potency [1] > 92 µM | Potency [2] > 92 µM | Potency [3] > 92 µM | Potency [4] > 92 µM | Potency [5] > 92 µM | activity change, negative = cytotoxicity [7] -16.8% | activity change, negative = cytotoxicity [8] -26.9% | Potency [9] | Potency [11]

NC(N)=O
inactive: Potency [1] > 92 µM | Potency [2] > 92 µM | Potency [3] > 92 µM | Potency [4] > 92 µM | Potency [5] > 92 µM | activity change, negative = cytotoxicity [7] 12.5% | activity change, negative = cytotoxicity [8] -1.75% | Potency [9] | Potency [10] | Potency [11] | activity change, negative = cytotoxicity [12] -9.08%

CC1=CCC2CC1C2(C)C (stereo not drawn)
inactive: Potency [1] > 92 µM | Potency [2] > 92 µM | Potency [3] > 92 µM | Potency [4] > 92 µM | Potency [5] > 92 µM | outcome [6] | activity change, negative = cytotoxicity [7] 4.74% | activity change, negative = cytotoxicity [8] -3.47% | Potency [9] | Potency [10] | Potency [11] | activity change, negative = cytotoxicity [12] 2.31%

CC(C)(C)CC(C)(C)c1ccc(OCCO)cc1
inactive: Potency [1] > 92 µM | Potency [4] > 92 µM | Potency [5] > 92 µM | outcome [6] | activity change, negative = cytotoxicity [8] -28.8% | Potency [9] | Potency [11] | activity change, negative = cytotoxicity [12] -16.5%

CCOC(C)OCC
inactive: Potency [1] > 92 µM | Potency [2] > 92 µM | Potency [3] > 92 µM | Potency [4] > 92 µM | Potency [5] > 92 µM | outcome [6] | activity change, negative = cytotoxicity [7] -0.722% | activity change, negative = cytotoxicity [8] -3.45% | Potency [9] | Potency [10] | Potency [11] | activity change, negative = cytotoxicity [12] -8.55%
